The text below walks through data of PubChem BioAssay AID463187 (University of Pittsburgh Molecular Library Screening Center, 2010).

The whole screen tested about 220,000 compounds, of which about 1,500 (0.68%) were called active. Only a selection was taken, and actives are over-represented in it overall. A number with no mark means an inactive call.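 The calls were made as follows: active = Hck-Nef kinase inhibition above about 50% (limit read from the data); inactive = inhibition below that limit.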

In this assay the target is Tyrosine-protein kinase HCK (Homo sapiens) (UniProt P08631). Description: Hck:Nef complex kinase activity blockers – biochemical, Z-Lyte FRET, 384-well, Hck-YEEI, primary screen (AID 463187).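 Also: 0% = DMSO with Hck plus Nef and 100% = Hck alone without Nef.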 The settings on record: Recombinant Hck-YEEI plus Nef, Z-Lyte FRET kinase assay; at 20 µM; stronger effect = higher value.
Tyrosine-protein kinase HCK (Homo sapiens), sequence (P08631 whole entry, looked up): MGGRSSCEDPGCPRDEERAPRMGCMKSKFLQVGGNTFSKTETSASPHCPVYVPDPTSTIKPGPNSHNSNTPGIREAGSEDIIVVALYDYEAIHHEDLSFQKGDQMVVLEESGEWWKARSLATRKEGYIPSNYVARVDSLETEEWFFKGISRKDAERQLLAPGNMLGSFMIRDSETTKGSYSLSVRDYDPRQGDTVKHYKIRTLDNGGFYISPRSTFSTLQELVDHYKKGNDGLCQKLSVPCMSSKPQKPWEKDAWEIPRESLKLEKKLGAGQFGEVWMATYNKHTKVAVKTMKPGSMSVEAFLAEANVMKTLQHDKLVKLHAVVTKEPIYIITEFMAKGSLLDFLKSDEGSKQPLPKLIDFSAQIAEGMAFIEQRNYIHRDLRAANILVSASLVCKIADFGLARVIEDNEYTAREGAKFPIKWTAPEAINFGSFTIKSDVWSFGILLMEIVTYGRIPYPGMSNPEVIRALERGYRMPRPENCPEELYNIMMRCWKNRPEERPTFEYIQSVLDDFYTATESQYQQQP
Turning to `CCOC(=O)c1c(N)n(CCN2CCOCC2)c2nc3ccccc3nc12`, the inhibition was -2.81%.

Take `O=C1NC(=O)N(Cc2ccco2)C(=O)/C1=C\c1cccn1CCOc1ccccc1`: the inhibition is 27.2%.

As to `CC1=C(C(=O)Nc2ccccc2)S(=O)(=O)CCO1`, the inhibition was 26.8%.

With `CNC(=O)O/N=C(\N)Cc1csc2ccccc12`, the inhibition was 13.9%.

For the molecule `COc1cccc(N2C(=O)NC(=O)/C(=C\c3ccc([N+](=O)[O-])s3)C2=O)c1`, the inhibition is 92.8% (active).

Consider `O=C1NC(=O)N(c2ccccc2)C(=O)/C1=C/c1ccc([N+](=O)[O-])s1`, for which the inhibition is 20.3%.

As to `O=C1NC(=O)N(Cc2ccco2)C(=O)/C1=C\c1ccc(-c2ccc(F)cc2)o1`, the inhibition was 59.4% (active).

`CCOC(=O)c1c(N)n(Cc2ccccc2)c2nc3ccccc3nc12`: the inhibition was 9.2%.

Take `CSc1nc2ccc(C)cc2c(=O)n1-c1cccnc1`: the inhibition is 4.59%.

For `Cc1cccc(NC(=O)OC2CN3CCC2CC3)c1` (stereo not given), the inhibition was 13.5%.

Regarding `O=C(N/N=C/c1c(O)n(Cc2ccccc2)c(=O)[nH]c1=O)c1ccccc1`, the inhibition is 1.83%.

`COc1cc(Cn2c(N)c(C(=O)NCc3ccco3)c3nc4ccccc4nc32)cc(OC)c1OC`: the inhibition was 66.7% (active).

On to `Cc1cc(/C=C2/C(=O)NC(=O)N(Cc3ccco3)C2=O)c(C)n1-c1ccc(C(=O)O)cc1`, for which the inhibition is 49.2%.

`O=C(Cn1c(=O)n(CC2CS2)c2ccccc21)N1CCCCC1` (stereo not given): the inhibition was -9.69%.

As for `Cc1cccc(N2C(=O)NC(=O)/C(=C\c3cnn(-c4ccccc4)c3)C2=O)c1`, the inhibition was 5.24%.
